# Test results as given in PubChem BioAssay (NCI).
# Compounds without any hit were thinned out: in the full panel of roughly 83,000, 20% have a hit.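 Cell lines were cultured in 96-well plates, exposed to a single compound concentration, and assessed for percent growth 48 hours later.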 The source made the active and inactive calls. Rule for the calls: active = growth percent below 10; inactive = the rest.
# Tested on: BT-549 breast
# Experiment: NCI-60 one-dose screen, 48 h (100 = growth as untreated, 0 = no growth, -100 = all killed)
# Conditions: 10 µM
row,SMILES,growth
1,O=C(COc1cccc(/C=C2\CSc3ccccc3C2=O)c1)c1ccc(Cl)cc1,-77.5% (active)
2,O=C(COc1cccc(/C=C2\CSc3ccc(Cl)cc3C2=O)c1)c1ccc(Cl)cc1,20.2% (inactive)
3,O=C(CCl)Nc1ccc(Cc2ccc(NC(=O)CCl)cc2)cc1,-23.5% (active)
4,O=C1CSC(=S)N1/N=C/c1ccc(Cl)s1,102% (inactive)
5,CCc1ccc(C2=NN(c3ccc(S(C)(=O)=O)cc3)C(=O)CC2)cc1,21.9% (inactive)

# Tested on: MDA-MB-435 melanoma
# Experiment: as above
# Conditions: 10 µM
row,SMILES,growth
1,O=C(N/N=C/c1ccc(Cl)cc1)c1ccccc1Nc1cccc(C(F)(F)F)c1,53% (inactive)
2,O=C(CSc1nccc(Nc2cccc3ccccc23)n1)c1ccc(Cl)cc1,101% (inactive)
3,O=C(CSc1nnc(-c2cccnc2SCc2ccccc2)o1)Nc1nc(Cl)cc(Cl)n1,105% (inactive)
4,Nc1nc(N)c(N)c(Nc2ccc(CCO)cc2)n1,104% (inactive)
5,O=C(CNc1nnc(-c2cccnc2SCc2ccccc2)s1)Nc1nc(Cl)cc(Cl)n1,114% (inactive)
6,CN(C)c1ccc(/C=N/NC(=O)c2ccccc2Nc2cccc(C(F)(F)F)c2)cc1,92.3% (inactive)
7,CN1C(=O)C2(Nc3cc(Cl)ccc3S2)c2cc(Cl)ccc21 (stereo not given),98.4% (inactive)
8,CC(C)(C)OC(=O)N1CCc2c(sc3ncnc(N/N=C/c4cccc5ccccc45)c23)C1,-11.7% (active)
9,COc1cc(CNC(=O)C2CSC3(C)c4ccccc4C(=O)N23)cc(OC)c1OC (stereo not given),105% (inactive)
10,c1ccc(CSc2ncccc2-c2nnc(SCCN3CCOCC3)o2)cc1,114% (inactive)
